# In PubChem BioAssay (NCATS):
# Inconclusive results are not listed. Active and inactive are the calls of the source. Calls come from the whole dose curve; as a rule, active = well fitted inhibition curve with a large enough effect; inconclusive = small, poorly fitted or top-dose-only effect; inactive = flat fitted curve, though single readings scatter.
# Target: Ubiquitin carboxyl-terminal hydrolase 1 (Homo sapiens) (UniProt O94782)
# Assay: Inhibitors of USP1/UAF1: Pilot qHTS (AID 504865); note: nearly all actives have a fitted effect of over 35% in size;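 for activity change, negative = inhibition: rhodamine fluorescence freed from ubiquitin-rhodamine substrate followed over time; top concentration of the series differs between compounds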
# Conditions: purified USP1/UAF1, Ub-rhodamine cleavage fluorescence; series mostly up to 114 µM; activity change, negative = inhibition: at the top concentration
# Procedure, shortened: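 1nM USP1/UAF1 + cpd, 15 min RT; start w/ Ub-Rho 150nM final; kinetic FL 480/540 nm, 6 reads q60 s. Buffer 50mM HEPES pH 7.8, 0.5mM EDTA, 1mM TCEP, 0.01% Tween-20, 0.1 mg/ml BSA.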
# % is set by controls: 0 for no effect and ±100 for the full control effect; potency is the fitted concentration of half-maximal effect.
# Ubiquitin carboxyl-terminal hydrolase 1 (Homo sapiens), sequence (O94782 whole entry, looked up): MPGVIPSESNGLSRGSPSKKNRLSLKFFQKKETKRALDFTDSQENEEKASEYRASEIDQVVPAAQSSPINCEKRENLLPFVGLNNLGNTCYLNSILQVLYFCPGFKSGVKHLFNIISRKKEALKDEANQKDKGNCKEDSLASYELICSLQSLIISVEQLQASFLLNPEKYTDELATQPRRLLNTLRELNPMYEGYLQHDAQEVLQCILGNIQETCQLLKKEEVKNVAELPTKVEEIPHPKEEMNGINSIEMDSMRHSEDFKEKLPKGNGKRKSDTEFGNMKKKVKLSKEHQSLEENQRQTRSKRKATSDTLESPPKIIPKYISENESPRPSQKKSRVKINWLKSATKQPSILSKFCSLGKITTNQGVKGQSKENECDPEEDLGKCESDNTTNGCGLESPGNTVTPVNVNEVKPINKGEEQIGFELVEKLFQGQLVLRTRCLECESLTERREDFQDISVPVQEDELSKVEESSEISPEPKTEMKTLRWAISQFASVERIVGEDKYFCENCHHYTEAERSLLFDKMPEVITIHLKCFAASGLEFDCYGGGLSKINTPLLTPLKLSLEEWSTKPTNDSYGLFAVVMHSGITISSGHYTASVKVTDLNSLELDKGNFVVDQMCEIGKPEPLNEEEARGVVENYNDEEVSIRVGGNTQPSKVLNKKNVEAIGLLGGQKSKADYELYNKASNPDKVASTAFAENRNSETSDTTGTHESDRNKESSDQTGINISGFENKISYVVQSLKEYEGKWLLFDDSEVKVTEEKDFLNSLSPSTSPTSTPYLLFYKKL
SMILES,"activity change, negative = inhibition",Potency
C[C@H](N)C(=O)N[C@@H](C)P(=O)(O)O,-5.84% (inactive),
CC(O)CN(C)C (stereo not given),-7.91% (inactive),
O=C(CCCN1CCN2CCCC2C1)c1ccc(F)cc1 (stereo not given),-9.42% (inactive),
Cc1cc(-c2ccc(N=Nc3c(S(=O)(=O)O)cc4cc(S(=O)(=O)O)cc(N)c4c3O)c(C)c2)ccc1N=Nc1c(S(=O)(=O)O)cc2cc(S(=O)(=O)O)cc(N)c2c1O,,8.91 µM (active)
C/C=C/C=C/C(=O)O,1.14% (inactive),
CNC(=O)[C@H](Cc1c[nH]c2ccccc12)NC(=O)[C@@H](CC(=O)NO)CC(C)C,-2.14% (inactive),
CCC(C)[C@@H](N)C(=O)O (stereo not given in full),1.41% (inactive),
FC(F)OC(Cl)C(F)(F)F (stereo not given),-4.77% (inactive),
Cc1nc(NS(=O)(=O)c2ccc(N)cc2)nc(C)c1Br,-11.3% (inactive),
CO/N=C(\C(=O)N[C@@H]1C(=O)N2C(C(=O)[O-])=C(C[n+]3cccc4c3CCC4)CS[C@H]12)c1csc(N)n1,-7.09% (inactive),
COc1ccccc1N1CCN(CCCC(=O)c2ccc(F)cc2)CC1,-5.3% (inactive),
O=C(NNCNNC(=O)c1ccncc1)c1ccncc1,-3.63% (inactive),
NCC(O)CC(=O)O (stereo not given),-7.98% (inactive),
S=C=Nc1ccc(N=C=S)cc1,-8.21% (inactive),
O=C1c2ccccc2C(=O)C1c1ccc(Cl)cc1,-11.6% (inactive),
NC(=O)C1c2ccccc2CCc2ccccc21,-6.59% (inactive),
Oc1cc(O)cc(O)c1,-3.08% (inactive),
O=[n+]1ccn([O-])c2ccccc21,-6.96% (inactive),
CCCc1ccc(C(=O)O)cc1,-0.983% (inactive),
C(=C\c1ccncc1)/c1ccccc1,-6.83% (inactive),

SMILES,"activity change, negative = inhibition",Potency
O=C(CCCCCCCCCCCCC1CCCC1)Nc1ccc(S(=O)(=O)c2ccc(NC(=O)CCCCCCCCCCCCC3CCCC3)cc2)cc1,20.7% (inactive),
CO/N=C(/C(=O)N[C@@H]1C(=O)N2C(C(=O)O)=C(COC(N)=O)CS[C@H]12)c1ccco1,-7.86% (inactive),
OCC1(CO)COC(C(Cl)(Cl)Cl)OC1,-7.45% (inactive),
O=C(O)C1=C(CSc2nnnn2CS(=O)(=O)O)CS[C@@H]2[C@H](NC(=O)[C@H](O)c3ccccc3)C(=O)N12,-10% (inactive),
O=C(O)c1ccc(OCCn2ccnc2)cc1,-7.06% (inactive),
CCCCCCCCCCCCOCCCN,-8.37% (inactive),
CC(C)[C@H](N)C(=O)OCC(CO)OCn1cnc2c(=O)[nH]c(N)nc21 (stereo not given in full),-0.11% (inactive),
CC(C)(C)CC(C)(C)c1cc(Cc2cc(C(C)(C)CC(C)(C)C)cc(-n3nc4ccccc4n3)c2O)c(O)c(-n2nc3ccccc3n2)c1,-3.83% (inactive),
CC(=O)Nc1ccc(OC(C)=O)cc1,-5.59% (inactive),
CCC(O)c1ccccc1 (stereo not given),-5.34% (inactive),
CCCOc1cc(N)ccc1C(=O)OCCN(CC)CC,17.3% [at 54.9 µM] (inactive),
FC(F)(F)COCC(F)(F)F,-3.73% (inactive),
CCCCCCCCCCCC(=O)N(CCO)CCO,-14.5% (inactive),
CCOC(=O)Cc1ccc(-c2ccccc2)cc1,0.706% (inactive),
CN1C(=O)C[C@@H](C(=O)N[C@@H](Cc2cnc[nH]2)C(=O)N2CCC[C@H]2C(N)=O)NC1=O,-3.31% (inactive),
CC(C)C1=CC2=CC[C@@H]3[C@](C)(CCC[C@@]3(C)C(=O)O)[C@H]2CC1,-6.33% (inactive),
Cc1cc(=O)c(C(=O)N[C@@H](C(=O)N[C@@H]2C(=O)N3C(C(=O)O)=C(CSc4nnnn4C)CS[C@H]23)c2ccc(O)cc2)c[nH]1,2.08% (inactive),
COc1cc(NCCCC(C)N)c2ncccc2c1 (stereo not given),,11.2 µM (active)
CC12CCC(C[N+](C)(CCC[N+](C)(C)C)C1)C2(C)C (stereo not given),3.86% (inactive),
CCC(C(=O)NC(N)=O)c1ccccc1 (stereo not given),-10.4% (inactive),
